PubChem BioAssay AID588726 (The Scripps Research Institute Molecular Screening Center, 2011)
About 8,200 (2.3%) of roughly 360,000 compounds were called active. Cut-off read from the data, not from the text of the source: active = inhibition above about 27%; inactive = the rest. What follows is part of a selection rich in actives, with near analogues and random picks from the rest.

target: Fructose-bisphosphate aldolase (Mycobacterium tuberculosis (strain ATCC 25618 / H37Rv)) (UniProt P9WQA3); test: Mtb FBA enzyme inhibitors, primary screen, biochemical, fluorescence, strain H37Rv (AID 588726);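 note: 0% = vehicle and 100% = reference inhibitor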; settings: purified M. tuberculosis FBA, fluorescence read-out, at 1 µM, active compounds read high
Sequence (P9WQA3 whole entry, looked up): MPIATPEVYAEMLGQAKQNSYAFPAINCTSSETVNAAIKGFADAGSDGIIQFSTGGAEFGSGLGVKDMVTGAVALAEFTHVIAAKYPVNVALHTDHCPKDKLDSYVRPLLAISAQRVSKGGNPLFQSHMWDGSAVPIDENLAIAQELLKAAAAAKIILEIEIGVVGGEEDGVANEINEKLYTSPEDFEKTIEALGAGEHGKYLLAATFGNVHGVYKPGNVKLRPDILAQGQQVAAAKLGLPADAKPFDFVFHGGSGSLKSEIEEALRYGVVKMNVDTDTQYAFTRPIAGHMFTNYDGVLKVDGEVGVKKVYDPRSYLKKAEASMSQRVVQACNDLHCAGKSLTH

SMILES | inhibition
O=C(Cn1nnc(-c2ccc3c(c2)OCO3)n1)NCc1ccco1 | 1.83% (inactive)
Cc1nn(-c2ccccc2)c2c1C(c1cccc([N+](=O)[O-])c1)N(c1ccccc1)C(=O)N2 (centres undefined) | -3.95% (inactive)
CC(Sc1nnc(-c2ccccc2F)n1C1CC1)C(N)=O (centres undefined) | -0.8% (inactive)
N#CCCN1CCN(S(=O)(=O)c2ccc(S(=O)(=O)NC3CC3)cc2)CC1 | -0.2% (inactive)
COC(=O)c1ccc2nc(-c3cccc(Br)c3)c(Cc3ccc(OC)cc3C)n2c1 | 2.37% (inactive)
C=CCOc1ccc(/C=C/C(=O)OCC(=O)NCC2CCCO2)cc1 (centres undefined) | 1.08% (inactive)
CC(=O)Nc1ccc(S(=O)(=O)Nc2ccc(-c3ccc4nnc(C)n4n3)cc2)cc1 | -1.85% (inactive)
Cc1cccc(C(=O)NC(=S)N2CCN(c3ccc([N+](=O)[O-])cc3)CC2)c1 | -0.47% (inactive)
COCCCn1c(CCC(=O)O)ccc1-c1ccc(F)cc1 | 50.6% (active)
NS(=O)(=O)c1ccc(CCNC(=O)CNC(=O)Cc2ccccc2)cc1 | 4.09% (inactive)
Cc1cc(C)cc(OCC(=O)OCC(=O)NC2CCCC2)c1 | -0.07% (inactive)
CCCCCC1CC(COc2ccccc2)OC1=O (centres undefined) | -2.11% (inactive)
Cc1ccc(NC(=O)CN2CCc3ccccc3C2)cc1C | 0.22% (inactive)
NC(=S)NN=Cc1ccc(OC(=O)COc2cc(Cl)c(Cl)cc2Cl)cn1 | 4.26% (inactive)
CN(C)/C(CN1CCCCC1)=C1\N=C(c2ccccc2)OC1=O | -2.21% (inactive)
Cc1ccc(-c2nc(C#N)c(NCCCn3ccnc3)o2)cc1 | 71.6% (active)
CC(C)(C)OC(=O)NC(Cc1ccccc1)C(=O)NC(CSC1CCCCO1)C(=O)NN (centres undefined) | -0.07% (inactive)
O=C(Cc1cccs1)NCc1cccc(C(F)(F)F)c1 | 2.86% (inactive)
CCN(c1cccc(C)c1)S(=O)(=O)c1ccc(-c2coc(C)n2)cc1 | 3.59% (inactive)
COc1ccc(CCNC(=O)/C(C#N)=C2\N=C(NC(=O)c3cccs3)c3ccccc32)cc1 | -0.53% (inactive)
Cc1coc(C)c1C(=O)CC1(O)C(=O)N(C)c2ccc(Cl)cc21 (centres undefined) | -1.99% (inactive)
COc1ccccc1C(=O)Nc1cccc(C(=O)N2CCOCC2)c1 | 3.07% (inactive)

SMILES | inhibition
COc1ccccc1N(CC(=O)N/N=C(\C)c1ccccc1O)S(=O)(=O)c1ccc(C)cc1 | 2.36% (inactive)
COc1ccc(C2C(C#N)=C(N)N(c3ncn[nH]3)C3=C2C(=O)CCC3)cc1 (centres undefined) | 3.59% (inactive)
Cc1ccc(-n2c(=O)c(C#N)cc3c(=O)n4ccccc4nc32)cc1C | 67% (active)
Fc1ccccc1CNC(=S)Nc1ccc(Cl)cc1 | 0.3% (inactive)
Cc1cc(=O)n2nc(N3CCC(C(=O)Nc4c(F)c(F)c(F)c(F)c4F)CC3)sc2n1 | -1.25% (inactive)
CC(C)(C)C(=O)NC1CC2CCCC(C1)N2C(=O)Nc1ccccc1F (centres undefined) | -0.96% (inactive)
CCOC(=O)C1CCN(C(=O)Cn2cc(C#N)c3ccccc32)CC1 | 1% (inactive)
Cc1ccc(C)c(C(O)c2ncc(-c3cccc4ccccc34)[nH]2)c1 (centres undefined) | 23.2% (inactive)
CC(C)N(Cc1nnc(-c2ccccc2Br)o1)C(=O)c1cc(Cl)nc2ccccc12 | 2.07% (inactive)
O=C(NCc1cccnc1)c1cc(C2CCCN(C(=O)C3CCCCC3)C2)on1 (centres undefined) | 1.09% (inactive)
COc1ccccc1NC(=O)COc1ccc(C(=O)OCC(=O)N(C(C)C)C(C)C)cc1OC | 33.2% (active)
O=C(c1ccccc1Cl)N(Cc1ccccc1F)N1C(=O)CCCC1=O | -2.23% (inactive)
COc1ccc(CCN2C(=O)CC(N3CCC(C(N)=O)CC3)C2=O)cc1OC (centres undefined) | -1.48% (inactive)
Cc1ccc(-n2c(SCC(=O)N3CCC(C(=O)O)CC3)nc3ccccc3c2=O)cc1C | -6.87% (inactive)
Nn1c(SCC(=O)NC(=O)NC2CCCC2)nnc1-c1ccccc1F | 0.25% (inactive)
COc1ccc(C2CC(c3ccc(Cl)cc3Cl)Nc3nc(N)nn32)cc1OC (centres undefined) | 0.41% (inactive)
CC(=O)c1c(OCC(=O)N(C)C2CCCCC2)ccc2c(C)cc(=O)oc12 | 9.58% (inactive)
NC(=O)CC[C@@H]1NC(=O)[C@@H]2CCCN2C(=O)c2cc([N+](=O)[O-])cc(F)c2NCCC[C@@H](C(N)=O)NC1=O | -3.88% (inactive)
C/C=C(/C)C(=O)OC1Cc2c(ccc3ccc(=O)oc23)OC1(C)C (centres undefined) | 26.4% (inactive)
NC(=O)CCN1CCN(S(=O)(=O)/C=C/c2ccccc2)CC1 | 1.59% (inactive)
CCSc1nnc(-c2cc3c(s2)-c2ccccc2CC3)o1 | 61.2% (active)
O=C1C=C(c2ccccc2)CCC1 | 3.76% (inactive)

SMILES | inhibition
Cc1sc2nc(SCCO)n(-c3ccccc3)c(=O)c2c1C | 1.67% (inactive)
CCCCn1c(-c2cccc(C)c2)nc2cc3[nH]c(=O)c(C(C)C)nc3cc21 | 87.6% (active)
CC(C)(C)n1nc(Cc2cccc3ccccc23)c(C#N)c1N | -0.08% (inactive)
C[C@H](CO)N1C[C@H](C)[C@@H](CN(C)S(=O)(=O)c2ccc(F)cc2)OCc2cnnn2CCCC1=O | -1.18% (inactive)
CCOC(=O)c1c(C)[nH]c(C(=O)NCCN2CCOCC2)c1C | 1.62% (inactive)
O=C(CN1CCOc2ccccc21)N1CCC(Cc2ccccc2)CC1 | 6.13% (inactive)
CC1(C)Cc2c(C#N)c(SCc3nc4ccccc4[nH]3)nc(N3CCOCC3)c2CO1 | 29.3% (active)
CCc1ccc(-c2cc(C(=O)NCc3ccco3)c3ccccc3n2)s1 | 54.1% (active)
O=C(O)Cc1sc(-c2ccc(C(=O)O)cc2)nc1-c1ccccc1 | 37% (active)
COc1ccccc1CNC(=O)C1CCN(C(=O)[C@@H]2Cc3ccccc3CN2)CC1 | -1.63% (inactive)
Cc1noc(C)c1S(=O)(=O)N(C)C[C@H]1Oc2c(NC(=O)Nc3ccc4c(c3)OCO4)cccc2C(=O)N([C@H](C)CO)C[C@@H]1C | -0.42% (inactive)
CCCCN(C)CCCNC(=O)c1cc(-c2cccs2)nc2ccccc12 | 140% (active)
COc1ccc(CCNC(=O)c2ccc(NC(=O)CC3SC(N4CCCCC4)=NC3=O)cc2)cc1OC (centres undefined) | 1.72% (inactive)
CCOC(=O)c1c(-c2ccccc2)oc2cc(Br)c(O)c(C=O)c12 | -2.33% (inactive)
Cc1ccc(-c2cnc(C(O)c3cccc(C)c3C)[nH]2)cc1 (centres undefined) | -6.24% (inactive)
Cc1ccccc1Nc1c(-c2ccccc2)nc2ncccn12 | 2.19% (inactive)
COc1ccc(NC(=O)C2Cc3c(-c4ccc5c(c4)OCO5)ccnc3O2)cn1 (centres undefined) | 64.8% (active)
COC(=O)c1cc2n(n1)CCCNC2=O | 3.15% (inactive)
CN(C)S(=O)(=O)c1cccc(NC(=S)N/N=C/C(=O)c2ccccc2)c1 | -3.5% (inactive)
CCOC(=O)CSc1nc(C)cc2c1C(=O)OC2 | -3.48% (inactive)
